The list is not random: actives were taken first. Their share in the collection is about 1.1%.
HTR5A inv ag: HTR5A inverse agonists in luminescence cell assay, primary screen, counter-screen for OPRM1-OPRD1 heterodimer inverse agonist project, full-deck HTS | 5-hydroxytryptamine receptor 5A (Homo sapiens), P47898 | HTR5A cell line, inverse agonism | inhibition, % at 9.3 µM | hit rate 0.083% among 340,000 | AID 504634, 2011; in the data active = inhibition mostly above about 23%, no sharp cut-off; inactive = mostly below about 18%
Target sequence (P47898 whole entry, looked up): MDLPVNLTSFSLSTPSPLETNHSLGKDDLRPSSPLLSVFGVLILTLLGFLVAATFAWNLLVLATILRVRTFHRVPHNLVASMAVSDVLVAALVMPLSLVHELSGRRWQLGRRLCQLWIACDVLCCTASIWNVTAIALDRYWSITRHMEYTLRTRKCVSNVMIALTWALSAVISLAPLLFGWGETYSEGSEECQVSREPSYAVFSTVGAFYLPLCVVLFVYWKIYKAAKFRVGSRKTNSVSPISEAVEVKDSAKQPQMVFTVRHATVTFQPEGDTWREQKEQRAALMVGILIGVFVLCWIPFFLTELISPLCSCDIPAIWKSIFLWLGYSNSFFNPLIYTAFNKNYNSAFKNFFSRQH
HTR5A ag: HTR5A agonists in luminescence cell assay, primary screen, counter-screen for OPRM1-OPRD1 heterodimer agonist project, full-deck HTS; activation, % at 9.3 µM; cell-based; 5-hydroxytryptamine receptor 5A (Homo sapiens), P47898; AID 504692, 2011; hit rate 0.61% among 340,000; in the data active = activation mostly above about 9.5%, no sharp cut-off; inactive = mostly below about 7.6%
OPRM1-OPRD1 ag: agonists of OPRM1-OPRD1 heterodimerization, primary screen, cell-based, luminescence | activation, % at 9.3 µM | cells | hit rate 0.3% among 340,000; in the data active = activation above about 18%
MOR-DOR inv ag: inverse agonists of MOR-DOR heterodimerization, primary screen, cell-based, luminescence | cell-based MOR-DOR heterodimer luminescence, inverse agonism | AID 504357, 2011 | inhibition, % at 9.3 µM | Mu-type opioid receptor (Homo sapiens) + Delta-type opioid receptor (Homo sapiens), … | hit rate 0.21% among 340,000; in the data active = inhibition above about 22%, passing the limit was not always enough
Of the large screens only hits and unclear results are named; the others gave an inactive call.

CCOc1ccc(/C=N/NC(=O)Cc2ccccc2)cc1CN1CC2CC(C1)c1cccc(=O)n1C2 (centres undefined)	none
COc1ccccc1N(CC(=O)NCCSc1ccccn1)S(=O)(=O)c1ccccc1	HTR5A ag 12
CCOC(=O)c1c(C)nsc1NC(=O)C1CCCCC1	none
COc1ccccc1NC(=O)NNC(=O)c1ccncc1	none
O=C(N/N=C/c1c[nH]c2ccccc12)c1cc(-c2ccc(-c3ccccc3)cc2)n[nH]1	HTR5A ag 12
Cn1c(-c2ccc(-c3ccccc3)cc2)c[nH]c1=S	HTR5A inv ag 46, MOR-DOR inv ag 41
Cc1cc(C(=O)c2ccccc2)cc(C)c1O	none
NC(=O)c1ccccc1NC(=O)CS(=O)(=O)Cc1ccccc1	HTR5A ag 9.6
CCN(C(=O)COC(=O)CN(C)S(=O)(=O)c1ccc(NC(C)=O)cc1)C1CCS(=O)(=O)C1 (centres undefined)	none
C(=C1c2ccccc2-c2ccccc21)c1ccncc1	HTR5A ag 8.9
CC(=O)Nc1ccc2ccccc2c1[N+](=O)[O-]	none
CCOC(=O)C(C#N)(Cc1ccc2ccccc2n1)Cc1ccc2ccccc2n1	none
CN(CC(=O)NC1CCN(Cc2ccccc2)CC1)S(=O)(=O)c1ccc(Cl)cc1	none
O=C(/C=C/c1ccc(Br)cc1)NC1CCCCCC1	HTR5A ag 14
O=C(NCC1COc2ccccc2O1)c1cn(Cc2ccc(F)cc2)nn1 (centres undefined)	HTR5A ag 13
Cc1ccc2nc(NC(=O)CS(=O)(=O)Cc3ccccc3)sc2c1	none
CCOC(=O)C(C)Oc1cccc2c(=O)n(CC(=O)NCc3ccc4c(c3)OCO4)ccc12 (centres undefined)	HTR5A ag 12
CC(=O)Nc1ccc(Nc2nc3ccccc3nc2NS(=O)(=O)c2ccccc2)cc1	HTR5A ag 12
CCCCn1c(N)c(N(CC(C)C)C(=O)c2ccc(OCc3c(C)noc3C)cc2)c(=O)[nH]c1=O	none
O=C(CSC(=S)N1CCOCC1)c1cc2ccccc2oc1=O	HTR5A ag 10.0
CCCCn1c(CCC(=O)O)nc2cc(S(=O)(=O)N3CCCC3)ccc21	HTR5A ag 8.3
COCCCNC(=S)NNC(=O)c1cc(C2CC2)nc2ccccc12	none
CC(=O)Nc1ccc(S(=O)(=O)Nc2nc3ccccc3nc2Nc2ccccc2)cc1	none
Oc1ccccc1-c1cc(C(F)(F)C(F)F)[nH]n1	HTR5A ag 11
Cc1cc(N2CCOCC2)nc2ccc(NC(=S)N3CCCCC3C)cc12 (centres undefined)	HTR5A ag 12
O=C(Cn1c(=O)n(CCC(=O)N2CCCCC2)c(=O)c2sccc21)NCc1ccccc1	HTR5A ag 13
Cc1ccc2nc(NC(=O)CSCc3ccccc3)sc2c1	HTR5A ag 10
CC(C)CNS(=O)(=O)c1cc(C(=O)OCC(=O)c2ccc3c(c2)OCCO3)c(Cl)cc1Cl	none
CCOc1ccc(-c2nnc(NC(=O)CCCOc3cccc(C)c3)o2)cc1	HTR5A ag 13
CC1Nc2ncnc(N3CCN(c4ccccc4)CC3)c2N(Cc2ccc(Br)cc2)C1=O (centres undefined)	HTR5A inv ag 69, MOR-DOR inv ag 71
CC(C)[C@H](NC(=O)c1ccccc1Cl)C(=O)Nc1ccc(S(=O)(=O)Nc2nccs2)cc1	none
CCn1cc(Cl)c(C(=O)N2N=C(c3ccc4ccccc4c3)CC2c2ccccc2O)n1 (centres undefined)	HTR5A ag 12
CC(=O)c1cccc(NS(=O)(=O)c2ccc(NC(=O)N3CCCCC3)cc2)c1	HTR5A ag 11
O=C(Nc1ccccc1C(=O)O)c1ccccc1	none
Cc1ccc(S(=O)(=O)N2CCCCC2)cc1NC(=O)CNc1ccc(C(F)(F)F)cc1	none
C[C@H](CO)N1C[C@H](C)[C@@H](CN(C)S(=O)(=O)c2ccccc2)Oc2ccc(NC(=O)NC3CCCCC3)cc2C1=O	none
CCOC(=O)/C(=C\c1cccnc1)C(=O)c1cc(C(C)=O)c(Nc2ccccc2)s1	MOR-DOR inv ag 33
C=CCN1C(=O)/C(=N/n2cnnc2)c2ccccc21	MOR-DOR inv ag 46
CC(C)Sc1nnc(SCC(=O)NCCCN2CCCC2=O)s1	none
